Laboratory results reported in PubChem BioAssay (NCI).
The panel holds about 83,000 compounds, 20% with a hit somewhere; the sample as a whole holds those more often.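 Method: cells in 96-well plates; compound added at one concentration; 48 h incubation; percent growth measured; values under 10 scored active.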

Legend:
Test in all cases: NCI-60 one-dose screen, 48 h (100 = growth as untreated, 0 = no growth, -100 = all killed)
[1] = test system: HCT-15 colon; details: 10 µM
[2] = test system: HT29 colon; details: 10 µM
[3] = test system: SNB-75 CNS; details: 10 µM
[4] = test system: SNB-19 CNS; details: 10 µM
[5] = test system: U251 CNS; details: 10 µM
[6] = test system: PC-3 prostate; details: 10 µM
[7] = test system: SK-MEL-5 melanoma; details: 10 µM
[8] = test system: UACC-62 melanoma; details: 10 µM unless noted
[9] = test system: LOX IMVI melanoma; details: 10 µM
[10] = test system: SK-MEL-28 melanoma; details: 10 µM
[11] = test system: SK-MEL-2 melanoma; details: 10 µM
[12] = test system: EKVX NSCLC; details: 10 µM
[13] = test system: SN12C renal; details: 10 µM
[14] = test system: UO-31 renal; details: 10 µM
[15] = test system: TK-10 renal; details: 10 µM unless noted
[16] = test system: ACHN renal; details: 10 µM
[17] = test system: CAKI-1 renal; details: 10 µM
[18] = test system: A498 renal; details: 10 µM
[19] = test system: CCRF-CEM leukemia; details: 10 µM
[20] = test system: MOLT-4 leukemia; details: 10 µM

Measured: growth

O=C(O)c1cccc([N+](=O)[O-])c1
inactive: [1] 108% | [2] 111% | [3] 94.3% | [4] 106% | [5] 95.7% | [6] 93.1% | [7] 107% | [8] 101% | [9] 99.2% | [10] 112% | [11] 112% | [12] 114% | [13] 103% | [14] 89.6% | [15] 110% | [16] 114% | [17] 100% | [18] 102% | [19] 112% | [20] 101%

CCn1c(=O)n(C)c2c(=O)n(C)c(=O)n(C)c21
inactive: [1] 106% | [2] 101% | [3] 97.1% | [4] 102% | [5] 99.3% | [6] 97.4% | [7] 103% | [8] 107% | [9] 96.4% | [10] 118% | [11] 104% | [12] 103% | [13] 105% | [14] 87.4% | [15] 102% | [16] 105% | [17] 98.3% | [18] 91.7% | [19] 98.2% | [20] 101%

COc1cc(C(=O)NC(=S)Nc2ccc3ccccc3c2)cc(OC)c1OC
inactive: [1] 87.4% | [2] 100% | [3] 92% | [4] 107% | [5] 102% | [6] 82.4% | [7] 55.5% | [8] 36.5% | [9] 91% | [10] 98.1% | [11] 83.6% | [12] 102% | [13] 104% | [14] 66.7% | [15] 117% | [16] 93.7% | [17] 75.1% | [19] 98.6% | [20] 89.4%

CC1=C(/C=C/C(C)=C/C=C/C(C)=C/CO)C(C)(C)CCC1
inactive: [1] 112% | [2] 112% | [3] 95.3% | [4] 95.7% | [5] 102% | [6] 96.5% | [7] 107% | [8] 99.2% | [9] 94.7% | [10] 113% | [11] 107% | [12] 108% | [13] 104% | [14] 87.3% | [15] 111% | [16] 106% | [17] 88.6% | [18] 98% | [20] 97.9%

O=[N+]([O-])c1ccc(S(=O)(=O)NN=C2CCCCC2)cc1
inactive: [1] 115% | [2] 107% | [3] 87.8% | [4] 99.8% | [5] 111% | [6] 96.8% | [7] 105% | [8] 117% | [9] 95% | [10] 110% | [11] 147% | [12] 104% | [13] 103% | [14] 67.8% | [15] 128% | [16] 100% | [17] 92.5% | [18] 123% | [20] 98.7%

Nc1ccc(N=Nc2ccc(O)cc2)c(N)n1
inactive: [1] 64.5% | [2] 103% | [3] 82.5% | [4] 98.1% | [5] 76.6% | [6] 60.7% | [7] 73.3% | [8] 41% | [9] 79.4% | [10] 89.2% | [11] 97.1% | [12] 67.6% | [13] 72.8% | [14] 34.7% | [15] 93.7% | [16] 26.3% | [17] 39.1% | [19] 37.4% | [20] 46.1%

O=[N+]([O-])c1ccccc1N=Nc1ccc(O)cc1O
inactive: [1] 112% | [2] 112% | [3] 91.5% | [4] 111% | [5] 115% | [6] 97.2% | [7] 106% | [8] 124% | [9] 99.8% | [10] 121% | [11] 134% | [12] 116% | [13] 107% | [14] 66.3% | [15] 140% | [16] 109% | [17] 95.1% | [18] 139% | [20] 101%

C/C(O)=C(\C=N\C(N)=S)C(=O)Nc1ccccc1
inactive: [1] 110% | [2] 101% | [3] 88.1% | [4] 100% | [5] 97.4% | [6] 93.5% | [7] 97.6% | [8] 96.8% | [9] 96.7% | [10] 116% | [11] 107% | [12] 106% | [13] 94.1% | [14] 91.5% | [15] 124% | [16] 103% | [17] 97.8% | [18] 98.6% | [20] 103%

Cc1ccc(Cl)cc1N1C(=O)CC(Sc2ccccc2N)C1=O (centres undefined)
inactive: [1] 93.4% | [2] 109% | [3] 65.5% | [4] 102% | [5] 102% | [6] 89.5% | [7] 110% | [8] 95.8% | [9] 94.7% | [10] 92.5% | [11] 107% | [12] 104% | [13] 96.8% | [14] 105% | [15] 114% | [16] 94.2% | [17] 97.2% | [18] 103% | [19] 93.8% | [20] 74.7%
